Where “and” joins values, the source holds several entries; their conditions need not be identical. Equal entries are not always repeated. In all, about 16,000 compounds went through this assay and about 5,100 (32%) were called active. Not shown: some 25% with an inconclusive outcome. Calls follow the shape of the dose curve; as a rule, active = well fitted curve in the direction sought with a large enough effect; inconclusive = small, poorly fitted or top-dose-only effect, or effect the other way; inactive = no such curve, though single readings can be large or run the other way. Some of the results follow. Square brackets hold non-standard residues; d marks the D form. Peptide text beside a SMILES is read from it.
What follows are compounds tested against Cytochrome P450 3A4 (Homo sapiens) (UniProt P08684) (assay: Cytochrome panel assay with activity outcomes). Conditions: recombinant CYP, pro-luciferin dealkylation, luminescence, p450-cyp3a4; series mostly up to 57.1 µM.
Sequence of Cytochrome P450 3A4 (Homo sapiens) (P08684 whole entry, looked up): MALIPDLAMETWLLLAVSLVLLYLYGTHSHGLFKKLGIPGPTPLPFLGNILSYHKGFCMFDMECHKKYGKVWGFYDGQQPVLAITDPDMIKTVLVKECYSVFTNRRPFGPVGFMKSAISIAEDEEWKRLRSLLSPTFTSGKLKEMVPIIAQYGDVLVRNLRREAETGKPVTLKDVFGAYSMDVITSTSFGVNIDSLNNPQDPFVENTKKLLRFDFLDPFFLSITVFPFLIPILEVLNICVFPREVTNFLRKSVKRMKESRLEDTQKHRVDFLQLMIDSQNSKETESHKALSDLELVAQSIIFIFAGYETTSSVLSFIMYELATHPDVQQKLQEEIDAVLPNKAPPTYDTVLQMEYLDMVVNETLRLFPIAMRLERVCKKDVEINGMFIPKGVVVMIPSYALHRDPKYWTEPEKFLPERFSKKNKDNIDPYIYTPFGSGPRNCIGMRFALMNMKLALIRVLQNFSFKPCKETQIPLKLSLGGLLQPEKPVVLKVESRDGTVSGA
In the case of COc1ccccc1NC(=S)NCCc1ccccc1, the AC50 is reported as 11.2 µM (active). With CCCNc1[nH]c(=O)n(C)c(=O)c1N=O the activity, negative = inhibition was -16% [at 2.29 µM] (inactive). For CC(=O)N[C@H](c1ccccc1)[C@@]1(C)C[C@@H]1[C@@H](C)C(=O)Nc1ccc2ccccc2c1, the AC50 was 7.94 µM (active). For Cc1ccc(NS(=O)(=O)c2cc(C(=O)NCc3ccccn3)ccc2Cl)cc1, the AC50 was 3.98 µM (active). In the case of CN1[C@@H](CC(=O)c2ccccc2)CCC[C@@H]1C[C@@H](O)c1ccccc1, the AC50 is reported as “inactive”. With CC(=O)Nc1ccccc1C(=O)C(=O)O the AC50 was “inactive”. With Cc1cc2nc([C@H](C)C(=O)c3ccc(Cl)cc3)c(=O)[nH]c2cc1C the activity, negative = inhibition was -25.9% [at 11.4 µM] (inactive). With CC(C)n1nnnc1-c1cc(Cl)cc(Cl)c1 the activity, negative = inhibition was 11.3% [at 2.29 µM] (inactive). For COc1ccc(-n2cccc2C=O)cc1OC, the AC50 was “inactive”. O=C1NC(=O)C(c2ccccc2[N+](=O)[O-])=C1Nc1ccc(O)c(Cl)c1 was tested, and the AC50 was 20 µM (active). For Oc1c(Cl)cc(C(c2cc(Cl)c(O)c(Cl)c2)C(c2cc(Cl)c(O)c(Cl)c2)c2cc(Cl)c(O)c(Cl)c2)cc1Cl, the activity, negative = inhibition was -26.2% [at 11.4 µM] (inactive). In the case of COc1cccc(Cn2c(=O)c(CCc3ccccc3)nc3cncnc32)c1, the AC50 is reported as 2.51 µM (active). c1ccc(-c2noc(-c3ccc4ccccc4c3)n2)cc1 was tested, and the AC50 was “inactive”. For COc1ccc2nc3oc(C(=O)NCc4cccs4)cc3cc2c1, the AC50 was “inactive”. With O=C(NCCN1CCOCC1)c1csc2c1CCCCC2 the activity, negative = inhibition was -7.18% [at 2.29 µM] (inactive). For NC1(C(=O)O)CC(C(=O)O)C1 (stereo not drawn), the AC50 was “inactive”. In the case of COc1ccc(Cc2c(N)nc(N)nc2N)cc1, the AC50 is reported as “inactive”. Nc1nc(Cl)cc(N2CCC(c3cc(-c4ccc(Cl)cc4Cl)n[nH]3)CC2)n1 was tested, and the AC50 was 20 µM (active). With O=C(NCCc1ccc(Cl)cc1)C1CCN(S(=O)(=O)N2CCC3(CC2)OCCO3)CC1 the AC50 was 3.55 µM (active). N#C/C(=C\c1ccccc1)c1nc2ncccc2[nH]1 was tested, and the activity, negative = inhibition was -24% [at 2.29 µM] (inactive). For O=C(Cc1ccccc1)NC1CCN(S(=O)(=O)c2ccc(C(=O)O)cc2)CC1, the AC50 was “inactive”. For O=[N+]([O-])c1ccc([C@@H](Nc2ccccc2)c2ccc3cccnc3c2O)cc1, the activity, negative = inhibition was -23.7% [at 11.4 µM] (inactive). In the case of COc1cccc(Cn2c(=O)c(CCc3ccccc3)nc3cnc(OC)nc32)c1, the AC50 is reported as 2.51 µM (active). With O=c1c(-c2cccs2)nc2cncnc2n1Cc1ccc(F)cc1 the AC50 was 12.6 µM (active). For C#CCCCO/N=C1/C[C@@H](O)[C@@H](O)[C@@H]2[C@@H]3C(=O)N([C@@H](C)c4ccccc4)C(=O)[C@H]3CC[C@H]12, the AC50 was 3.98 µM (active). CC(C)(C)c1ccc(S(=O)(=O)/C=C\C#N)cc1 was tested, and the AC50 was 25.1 µM (active). CC[C@]1(O)C[C@@H]2CN(CCc3c([nH]c4ccccc34)[C@](C(=O)OC)(c3cc4c(cc3OC)N(C)[C@H]3[C@](O)(C(=O)OC)[C@@H](C(=O)OC)[C@@]5(CC)C=CCN6CC[C@@]43[C@@H]65)C2)C1 was tested, and the AC50 was 15.8 µM (active). With O=C1C[C@@H](O)[C@@H](O)[C@H]2[C@@H]3C(=O)N(c4cccc(Oc5ccccc5)c4)C(=O)[C@@H]3CC[C@H]12 the activity, negative = inhibition was -19.7% [at 11.4 µM] (inactive) and -7.2% [at 11.4 µM] (inactive). For O=C(CSCc1c(Cl)cccc1Cl)NCc1cccnc1, the AC50 was 3.16 µM (active). For CC(=O)N[C@H](Cc1ccc(O)cc1)C(=O)O, the activity, negative = inhibition was -12.2% [at 11.4 µM] (inactive). In the case of NCC(=O)N[C@H](CO)C(=O)O (H-Gly-[dS]-OH), the activity, negative = inhibition is reported as -9.24% [at 11.4 µM] (inactive). In the case of Cc1ccccc1-c1cncnc1NCc1cccs1, the AC50 is reported as 0.501 µM (active). CS(=O)(=O)N1CCC2(CCCN(c3ccncc3)C2)CC1 was tested, and the AC50 was “inactive”. For C=CCN1CCc2cc(O)c(O)cc2[C@H](c2ccccc2)C1, the AC50 was “inactive”. With Clc1ccccc1-c1ccc2ncnc(NC3CCNCC3)c2c1 the AC50 was “inactive”. With COc1ccccc1CNc1nc(-c2c(C)noc2C)nc2ccccc12 the AC50 was 10 µM (active). O=c1oc(-c2cccs2)nc2ccc(Br)cc12 was tested, and the AC50 was “inactive”. CCCCN1CCC(CCC(=O)c2cc(Cl)c(N)cc2OC)CC1 was tested, and the AC50 was “inactive”. For CCn1c(C)c(C)c2cc(C(=O)Nc3cccc(Cl)c3)ccc21, the activity, negative = inhibition was 10.3% [at 2.29 µM] (inactive). For Cn1c(=O)c2c(ncn2C[C@@H](O)CO)n(C)c1=O, the AC50 was “inactive”. In the case of CC(C)(C)c1c2c(c(C(C)(C)C)c3c1OCN(Cc1ccccc1)C3)OCN(Cc1ccccc1)C2, the activity, negative = inhibition is reported as 5.7% [at 11.4 µM] (inactive). c1ccc2cc(-c3cc(-c4cc(-c5ccc6ccccc6c5)on4)no3)ccc2c1 was tested, and the activity, negative = inhibition was -8% [at 11.4 µM] (inactive). For COC(=O)c1nnn(Cc2ccccc2)c1N, the AC50 was “inactive”. Cc1cc(-c2ccc(Cl)cc2)oc(=O)c1NC(=O)c1ccccc1 was tested, and the AC50 was “inactive”. With C/C(=N/NC(=O)c1cccs1)c1ccc(NC(=O)COc2ccc(Cl)cc2Cl)cc1 the activity, negative = inhibition was -10.1% [at 2.29 µM] (inactive). For CN(C)C(=O)c1ccc(-c2nc(NCc3cccnc3)c3ccccc3n2)cc1, the AC50 was 12.6 µM (active). Clc1ccccc1-c1nc(N/N=C/c2cccnc2)c2ccccc2n1 was tested, and the AC50 was 1.41 µM (active). Cn1c(SCc2nnc(-c3ccc(F)cc3)o2)nnc1C1COc2ccccc2O1 (stereo not drawn) was tested, and the AC50 was 14.1 µM (active). In the case of COc1ccc(-c2n[nH]c(C)c2-c2ccc(Cl)cc2)c(O)c1, the AC50 is reported as 14.1 µM (active). In the case of CC(C)c1cccc2cc3c(nc12)-c1cccc(=O)n1C3, the AC50 is reported as 15.8 µM (active). With CCC[C@H]1C(=O)N2C(N(C)C)=Nc3ccc(C)cc3N2C1=O the activity, negative = inhibition was -23.4% [at 25.6 µM] (inactive). O=C(Cc1ccc(Cl)cc1)NNC(=O)Nc1cccc2ccccc12 was tested, and the activity, negative = inhibition was -12.3% [at 2.29 µM] (inactive). For Cc1cc(C)n(-c2nc(NCC(C)O)c3c4c(sc3n2)COC(C)(C)C4)n1 (stereo not drawn), the activity, negative = inhibition was -17.9% [at 11.4 µM] (inactive). O=C(O)CN=C1NC2(CCCC2)Cc2ccccc21 was tested, and the AC50 was “inactive”. With C/C(=N\O)c1cccc[n+]1Cc1ccccc1 the activity, negative = inhibition was -11.2% [at 11.4 µM] (inactive). In the case of COC(=O)c1sccc1NC(=O)CSc1cc(Cl)ccc1Cl, the AC50 is reported as 22.4 µM (active). With Cc1ccn2cc(CSc3ccccc3N)nc2c1 the AC50 was 3.98 µM (active). CCn1cc(C(=O)NCC(=O)OC)c2cc(OC)c(OC)cc2c1=O was tested, and the AC50 was “inactive”. COc1ccc(-c2cc3ccccc3n2CC(O)CNCCO)cc1 (stereo not drawn) was tested, and the AC50 was 15.8 µM (active). In the case of COc1cc(O)c2c(O)c3c(c4c2c1[C@@]1(C4)C(C)=CCCC1(C)C)[C@H](O)[C@@]1(O)CC(=O)C(C(N)=O)=C(O)[C@]1(O)C3=O, the activity, negative = inhibition is reported as -13.9% [at 11.4 µM] (inactive). For COc1ccc(-c2nc3cnc(Nc4cccc(OC)c4)nc3n(CCC#N)c2=O)cc1, the AC50 was 3.98 µM (active). In the case of CN(C)CCCNC(=O)CCc1nc2ccccc2c(=O)[nH]1, the AC50 is reported as “inactive”. In the case of CNC(=O)c1ccc(-c2sc3nc(N4CCOCC4)c4c(c3c2N)CC(C)(C)OC4)o1, the AC50 is reported as 2.82 µM (active). For O=P(O)(COc1ccccc1)COc1ccccc1, the AC50 was “inactive”. With O=C1Nc2ccc(F)cc2C12Nc1ccccc1-c1nnc(SCc3ccccc3F)nc1O2 (stereo not drawn) the AC50 was 15.8 µM (active). With CC(C)(C)n1ncc2c(=O)n(CC(=O)NCc3ccccc3Cl)cnc21 the activity, negative = inhibition was -27.1% [at 11.4 µM] (inactive). CS(=O)(=O)N1CCC2(CCN(c3ccccc3)CC2)CC1 was tested, and the AC50 was “inactive”. In the case of CC(C)c1nc2ccccn2c1NC1CCCCC1, the AC50 is reported as 14.1 µM (active). For Cc1ccc(S(=O)(=O)N2CCC(C(=O)O)(c3ccccc3)CC2)cc1, the activity, negative = inhibition was 12.2% [at 11.4 µM] (inactive). With COc1ccc(Oc2nc3ccccc3nc2C(F)(F)F)cc1 the activity, negative = inhibition was 2.66% [at 2.29 µM] (inactive). O=C(NNC(=O)c1ccncc1)c1ccncc1 was tested, and the activity, negative = inhibition was -9.5% [at 11.4 µM] (inactive). For COc1ccc(C(=O)N2CCC3(CC2)CN(C(=O)Nc2cccc(C#N)c2)C3)cc1, the AC50 was 15.8 µM (active). With COC(=O)[C@@]1(Cc2ccc(F)cc2)[C@H]2c3cc(C(=O)N(C)C)n(Cc4ccc(Cl)c(C(F)(F)F)c4)c3C[C@H]2CN1C(=O)c1ccccc1 the AC50 was 2 µM (active). Cc1nn(C)c(Cl)c1S(=O)(=O)N[C@@H](c1ccccc1)[C@]1(C)C[C@H]1[C@@H](C)C(=O)Nc1ccc2ccccc2c1 was tested, and the AC50 was 1.26 µM (active). For CN(C)CCOC(=O)[C@@H](c1ccccc1)C1(O)CCCC1, the AC50 was “inactive”. With CCOC(=O)C(CC)(CC)C(=O)/C=C/c1ccc(Br)cc1 the AC50 was “inactive”. In the case of O=C(c1ccco1)N1CCC2(CCCN(C(c3ccccc3)c3ccccc3)C2)CC1, the AC50 is reported as 12.6 µM (active). For O=C(CS(=O)(=O)c1cccc(Cl)c1)Nc1ccccc1Cl, the AC50 was 6.31 µM (active). CCC(C)NC(=O)C1CCCN(C(=O)NC2CCCCC2)C1 (stereo not drawn) was tested, and the activity, negative = inhibition was 10.7% [at 2.29 µM] (inactive). For CC(C)NC(=O)CC(=O)N/N=C/c1ccc(F)cc1, the AC50 was “inactive”. O=C(c1ccncc1)N1CCC2(CC1)CN(c1ccccc1)C2 was tested, and the AC50 was “inactive”. For O=C(N/C(=C/c1cccs1)c1nc2ccccc2[nH]1)c1ccccc1, the AC50 was 14.1 µM (active). Cn1c(=O)c2[nH]cnc2n(C)c1=O was tested, and the AC50 was “inactive”. COc1ccc(-c2cc(-c3cc(F)ccc3O)[nH]n2)cc1OC was tested, and the AC50 was 20 µM (active). For CCc1ccccc1NC(=O)C1C(c2ccccc2)C1(Cl)Cl (stereo not drawn), the AC50 was 15.8 µM (active). With CC(/C=N/n1c(-c2cccnc2)n[nH]c1=S)=C\c1ccccc1 the AC50 was 2 µM (active). CC(C)n1nnnc1SCC(=O)c1ccc2c(c1)OCCO2 was tested, and the AC50 was “inactive”. For COC(=O)[C@@]1(Cc2ccccc2)[C@H]2c3cc(C(=O)N4CCCC4)n(Cc4ccccn4)c3C[C@H]2CN1C(=O)c1ccccc1, the AC50 was 2 µM (active). In the case of O=C(CN(CC1CCCO1)C(=O)CNS(=O)(=O)c1ccc(Cl)cc1)NCCc1ccccc1 (stereo not drawn), the AC50 is reported as 11.2 µM (active). COc1ccccc1NCc1nnc(SCC(=O)N/N=C/c2ccco2)n1-c1ccc(Cl)cc1Cl was tested, and the AC50 was 5.01 µM (active). O=C(CN(c1ccccc1)S(=O)(=O)c1ccccc1)NCCSCc1ccco1 was tested, and the AC50 was 14.1 µM (active). In the case of CC(=NCC(=O)O)c1ccccc1, the activity, negative = inhibition is reported as -4.83% [at 11.4 µM] (inactive). For CC#CCOC(=O)c1c(C)nc2sc3c(c2c1N)CC[C@@H](O)C3, the AC50 was 3.16 µM (active). For CCn1nc(C)c(NC(=O)/C=C/c2cnn(C)c2C)c1C, the AC50 was “inactive”. In the case of CN(Cc1ccco1)c1ncnc2ccc(-c3ccccc3Cl)cc12, the AC50 is reported as 15.8 µM (active). With CCC/C=C(\CCC)C(NS(=O)(=O)c1cccc2cccnc12)c1ccc(-c2ccccc2)cc1 (stereo not drawn) the AC50 was 3.16 µM (active). With Cc1noc(C)c1-c1cncnc1NCc1cccnc1 the AC50 was 3.16 µM (active). For O=C(N/N=C1/C[C@@H](O)[C@@H](O)[C@@H]2[C@@H]3C(=O)N(Cc4ccccc4)C(=O)[C@H]3CC[C@H]12)OCc1ccccc1, the activity, negative = inhibition was -21.6% [at 11.4 µM] (inactive).

From PubChem BioAssay AID1851 (National Center for Advancing Translational Sciences (NCATS), 2009)
% is scaled to controls: 0 for no effect and ±100 for the full control effect.
